Only some compounds are listed: those with a hit (about 3.8% of all), similar ones and a draw of the others.
B2AR ag: human beta-2 adrenergic receptor agonism by FAP; P07550; Am2.2-beta2AR cells, FAP receptor internalization, flow cytometry; response, % (concentration not given with the values); 340,000 compounds, 0.43% hits; AID 504454;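 active means response above a set limit, near 3 SD of response in nonfluorescent compounds, cut at about 42% in these data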
Target sequence (P07550 whole entry, looked up): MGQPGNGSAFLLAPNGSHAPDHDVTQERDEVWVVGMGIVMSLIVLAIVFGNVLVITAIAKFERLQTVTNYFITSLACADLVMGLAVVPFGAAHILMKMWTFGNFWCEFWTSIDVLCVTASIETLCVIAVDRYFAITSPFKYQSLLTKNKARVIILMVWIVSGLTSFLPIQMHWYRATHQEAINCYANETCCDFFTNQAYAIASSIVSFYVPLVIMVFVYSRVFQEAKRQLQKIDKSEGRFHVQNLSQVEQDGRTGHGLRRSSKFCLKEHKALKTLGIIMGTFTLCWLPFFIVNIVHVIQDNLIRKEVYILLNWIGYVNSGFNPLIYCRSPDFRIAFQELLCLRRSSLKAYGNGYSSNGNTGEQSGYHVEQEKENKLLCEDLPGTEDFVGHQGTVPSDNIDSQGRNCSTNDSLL
tim10-1 inh: inhibits growth of tim10-1 mutant yeast. 330,000 compounds, 2.2% hits. S. cerevisiae tim10-1 ts strain growth, BacTiter-Glo, 24 h. inhibition, % at 20 µM. AID 463190;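 active means inhibition of at least 40%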;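 further: mutant grown at 25 °C; 0% = DMSO wells with yeast and 100% = wells holding no yeast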
PfHsp90 yeast 2: growth inhibition of yeast expressing Plasmodium Hsp90; S. cerevisiae expressing PfHsp90, BacTiter-Glo ATP, 48 h; yeast lacking PDR1 and PDR3 efflux regulators; inhibition, % at 9.4 µM; 310,000 compounds, 0.32% hits; AID 504621;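 active means every replicate shows inhibition above about 80%, whatever the replicate mean, limit read from the data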;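 further: 0% = DMSO neutral controls and 100% = 20 µM radicicol positive controls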
tim23-1 inh: tim23-1 yeast growth inhibition. S. cerevisiae tim23-1 growth, BacTiter-Glo luminescence, 24 h. inhibition, % at 20 µM. 330,000 compounds, 1.3% hits. AID 463212;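 active means growth inhibition of the mutant yeast at or above 50%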;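 further: temperature-sensitive mutant grown at 25 °C; plate controls were DMSO-treated mutant yeast for no effect and medium wells lacking yeast for full effect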
TIM10 inh: TIM10 yeast growth inhibition. S. cerevisiae TIM10 strain growth, BacTiter-Glo luminescence, 24 h. 330,000 compounds, 1.4% hits. inhibition, % at 10 µM;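 active means inhibition of 40% or more at the single tested concentration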;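 further: wild-type TIM10 isogenic control strain grown at permissive 25 °C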
tim10-1 conf: tim10-1 yeast growth inhibition, confirmed | shares compounds with tim10-1 inh | S. cerevisiae tim10-1 ts strain growth, BacTiter-Glo, 24 h | inhibition, % at 20 µM | 7,400 compounds, 56% hits | AID 463213;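 active means inhibition of yeast growth at or above a set limit in either of two repeat tests at 20 µM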;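 further: tim10-1 mutant grown at permissive 25 °C to find synthetic lethal compounds; 0% = DMSO yeast wells and 100% = medium wells without yeast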
An asterisk follows results filed as active; nt = not tested or not shown.

SMILES	B2AR ag	tim10-1 inh	PfHsp90 yeast 2	tim23-1 inh	TIM10 inh	tim10-1 conf
COc1ccc2nc(C)cc(N3CCN(S(=O)(=O)c4ccccc4F)CC3)c2c1	4	40*	nt	47	30	21
O=C(NC(=S)Nc1cccc(C(F)(F)F)c1)c1csnn1	1	52*	-7	43	14	36*
CC(=O)NN1C(=O)/C(=C/c2ccc(C(C)C)cc2)SC1=S	0	42*	-7	41	3	39*
C=CCOc1ccccc1/C=c1\sc2nc(=O)c(C)nn2c1=O	4	45*	-7	47	30	50*
Cc1ccc(/C=C2/Sc3ccc(C(=O)N4CCN(C)CC4)cc3NC2=O)cc1	19	25	20	28	14	nt
Cc1ccccc1NC(=S)N/N=C/c1ccc(O)cc1O	3	19	-9	14	19	nt
COc1ccc(Nc2cccc3ccccc23)cc1	5	29	-2	30	13	nt
C=CCNc1nc(S(=O)Cc2ccc(C)cc2)nc2c1CCCC2 (stereo not given)	53*	8	-9	18	-1	nt
C/C(=N\Nc1ccc(Cl)c(Cl)c1)c1ccc(-n2ccnc2)cc1	4	46*	-22	12	35	19
CC1CC(C)CN(C(=O)c2nn(C)c3c2CS(=O)(=O)c2ccccc2-3)C1 (stereo not given)	-2	16	10	12	10	nt
Oc1ccc(C=Nc2ccc(N3CCOCC3)cc2)c(O)c1	5	13	-3	16	-5	nt
Oc1ccc(F)c2cccnc12	18	0	27	-4	8	nt
O=c1[nH]c(=S)[nH]c2c1CN(Cc1ccc(F)cc1)CC2	1	-7	8	-18	2	nt
C[C@@H]1C(=O)O[C@H](C)[C@H]1C[C@@H](O)[C@](C)(O)C1CC[C@@]2(O)C3=CC(=O)[C@@H]4C[C@@H](O)[C@@H](O)C[C@]4(C)C3CC[C@]12C (stereo not given in full)	1	-6	-11	5	-6	nt
CSc1ccccc1C(=O)NC1CCCN(c2ccc(C(F)(F)F)cn2)C1 (stereo not given)	-6	43*	-21	24	-7	3
COC(=O)c1ccc(N2C(=O)CC(N(C)CCc3ccc(OC)c(OC)c3)C2=O)cc1 (stereo not given)	4	41*	47	38	30	44*
Cc1ccc(N2C(=O)N3[C@H]4c5ccccc5OC[C@@H]4[C@@H](c4ccccc4)[C@@]3(C)C2=O)cc1	3	49*	-11	24	7	19
CN1C(=O)/C(=C\c2ccccc2F)Sc2ccc(C(=O)NC3CCN(Cc4ccccc4)CC3)cc21	16	43*	-5	12	-14	-50
COc1ccc(C(=O)OCC(=O)N2CCN(S(=O)(=O)c3ccc(C)cc3)CC2)cc1[N+](=O)[O-]	-3	nt	-6	nt	nt	nt
COc1ccc(S(=O)(=O)N2CCN(Cc3ccccc3)CC2)cc1	6	48*	11	41	12	31
Cc1ccc2c(c1)-c1cc(C)ccc1C2=O	-1	nt	-18	nt	nt	nt
CCOc1ccccc1/C=N/Nc1ccccc1[N+](=O)[O-]	4	9	12	7	12	nt
O=S(=O)(N/N=C1/CC(c2ccccc2)Oc2ccccc21)c1ccc(Br)cc1 (stereo not given)	5	41*	nt	29	29	29*
O=S(=O)(c1ccc(-c2csc(-c3cccnc3)n2)cc1)N1CCCC1	-5	44*	-19	31	27	39*
O=C(Nc1nc2ccccc2n1CCN1CCOCC1)c1cn(-c2ccccc2)nc1-c1ccccc1	32	42*	-2	40	39	32*
SMILES	B2AR ag	tim10-1 inh	PfHsp90 yeast 2	tim23-1 inh	TIM10 inh	tim10-1 conf
C/C(=N/Nc1nc(-c2ccc(Cl)cc2)cs1)c1cccs1	-3	45*	1	-1	17	13
CCOc1ccc2c(c1)c(N=O)c(O)n2C	4	17	-4	20	13	nt
CCOC(=O)C1CCCc2c1[nH]c1ccc(Cl)cc21 (stereo not given)	-4	43*	14	34	20	32*
Cc1[nH]n(-c2ccc([N+](=O)[O-])cc2)c(=O)c1C=NCCN1CCN(C(=O)c2cccc(F)c2)CC1	19	42*	84*	38	23	48*
CCSc1nnc(NC(=O)c2ccc(Br)s2)s1	3	12	-3	16	5	nt
NC(=O)C1(Nc2ccc(Cl)cc2)CCCC1	8	nt	-1	nt	nt	nt
CCC(=O)c1ccc(OC)c(OC)c1OCc1ccccc1	-15	nt	1	nt	nt	nt
CSCCC(NC(=O)c1ccco1)C(=O)NCc1ccc2c(c1)OCO2 (stereo not given)	1	-27	17	-11	-19	nt
Cc1noc(C)c1NC(=O)N(C)C[C@H]1Oc2ccc(NS(=O)(=O)c3cccs3)cc2C(=O)N([C@H](C)CO)C[C@@H]1C	0	-4	0	-24	-2	nt
CCN(CC(=O)NCc1cccs1)C(=O)CCOc1ccccc1	-1	16	-7	14	-1	nt
CN(C)c1ccc(CNC(=O)CCNS(=O)(=O)c2cc(Br)cnc2N)cc1	4	21	2	12	6	nt
CCOc1ccccc1-c1nn2c(Cc3ccccc3)nnc2s1	-12	41*	nt	35	38	6
CN(C(=O)c1ccc(NC(=O)Cc2ccc(NC(=O)C3CCN(C(=O)C4CCCC4)CC3)cc2)cc1)C1CC1	-2	-6	-13	2	-8	nt
Cc1ccc2occ(/C=C/C(=O)c3ccccc3O)c(=O)c2c1	10	48*	-30	38	17	33*
Cc1ccc(C)c(N2CCN(C(=O)c3cc4ccccn4n3)CC2)c1	-7	41*	-4	46	20	35*
Oc1ccccc1CNc1ccc(OC(F)(F)F)cc1	3	42*	-26	33	33	27
CCCc1nn(C)c(C(=O)Nc2ccc(CC)cc2)c1Cl	-5	43*	10	20	11	11
CC(C)C1O/C(=N/C(=O)Nc2ccc(Cl)c(Cl)c2)NC1=O (stereo not given)	15	57*	nt	50	36	47*
CC(NC(=O)COC(=O)C1CCCCC1)c1ccccc1 (stereo not given)	-4	0	8	13	-5	nt
COCC(=O)Nc1c(C(=O)Nc2ccc3c(c2)OCO3)oc2ccccc12	4	-12	0	6	0	nt
CN1C(=O)C(O)(CC(=O)/C=C\c2ccc3c(c2)OCO3)c2ccccc21 (stereo not given)	4	42*	12	40	35	28
Cc1ccccc1-c1cccc([C@@H]2C[C@H]3C(CN2)CON3C)c1 (stereo not given in full)	16	nt	-3	nt	nt	nt
CCOC(=O)c1c(-c2ccccc2)oc2ccc(O)c(CN(C)C)c12	25	37	nt	16	19	nt

From PubChem BioAssay
